# The supplement of paper PMC10849652
# About 7,900 targets were measured; listed, in parts, are those with a hit and a random draw of the rest. About 0.6% of all pairs of compound and target were hits. Values without a mark were called inactive.
# Experiments:
# Assay in all cases: log2 fold change, soluble protein after heating vs DMSO (PISA); higher = thermal stabilisation; K562 cells, 10 uM, 30 min; active = over 0.2 and 3.5 SD of the protein, either way, in both replicates (recomputed)
# [1] = compound: CC1=C(C=C(C=C1)NC(=O)C2=CC(=CC=C2)C(C)(C)C#N)NC3=CC4=C(C=C3)N=CN(C4=O)C
# Procedure, shortened: (§1)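 Quantification of soluble protein used TMTpro 16plex LC-MS/MS, with channel sums equalised. Samples were the supernatant after 21,000xg for 90 min of pooled aliquots from K562 cells (2×10^6 cells/mL) treated with 10 μM compound for 30 min, heated for 3 min over 48°C-58°C, and extracted in PBS with 0.5% NP-40 at 4°C. Values, from duplicates, describe thermal stability against control samples on a log2 fold-change scale.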
# [2] = compound: CC1=C(C=C(C=C1)NC(=O)C2=CC(=CC=C2)N(C)C)NC(=O)C3=CC=C(C=C3)O
# Procedure, shortened: as §1
# [3] = compound: CC1=CC=C(C=C1)SC2=C3C=C(SC3=CN=C2)C(=O)N
# Procedure, shortened: as §1
# [4] = compound: CC1=NC(=CC=C1)C2=C(N=C(N2)C(C)(C)C)C3=CC4=NC=CN=C4C=C3
# Procedure, shortened: as §1
# [5] = compound: CCCCN(Cc1ccc(C(=O)NO)cc1)C(=O)Nc1ccccc1 [Nexturastat A]
# Procedure, shortened: as §1
# [6] = compound: CCCS(=O)(=O)Nc1ccc(F)c(C(=O)c2c[nH]c3ncc(-c4ccc(Cl)cc4)cc23)c1F [vemurafenib]
# Procedure, shortened: as §1
# [7] = compound: CCCS(=O)(=O)Nc1ccc(F)c(C(=O)c2c[nH]c3ncc(Cl)cc23)c1F
# Procedure, shortened: as §1
# [8] = compound: CCCc1cc(C)[nH]c(=O)c1CNC(=O)c1cc(-c2ccnc(N3CCN(C)CC3)c2)cc2c1cnn2C(C)C
# Procedure, shortened: as §1
# [9] = compound: CCN(CC)Cc1ccc2cc(COC(=O)Nc3ccc(C(=O)NO)cc3)ccc2c1 [givinostat]
# Procedure, shortened: as §1
# [10] = compound: CCN(CCCOc1ccc2c(Nc3cc(CC(=O)Nc4cccc(F)c4)[nH]n3)ncnc2c1)CCOP(=O)(O)O [barasertib]
# Procedure, shortened: as §1
# [11] = compound: CC[C@@H]1C(=O)N(C)c2cnc(Nc3ccc(C(=O)NC4CCN(C)CC4)cc3OC)nc2N1C1CCCC1
# Procedure, shortened: as §1
# [12] = compound: CC[C@@H]1C(=O)N(C)c2cnc(Nc3ccc(C(=O)N[C@H]4CC[C@H](N5CCN(CC6CC6)CC5)CC4)cc3OC)nc2N1C(C)C [volasertib]
# Procedure, shortened: as §1
# [13] = compound: CC[C@H](C)N1C=C(C2=C(C=C(C=C21)C3=CN=C(C=C3)N4CCNCC4)C(=O)NCC5=C(C=C(NC5=O)C)C)C
# Procedure, shortened: as §1
# [14] = compound: CC[C@H](C)[C@@H](C(=O)N[C@@H]([C@@H](C)O)C(=O)N[C@@H](CC(C)C)C(=O)[C@]1(CO1)C)NC(=O)[C@H]([C@@H](C)CC)N(C)C(=O)C [epoxomicin]
# Procedure, shortened: as §1
# [15] = compound: CCn1c(C(=O)N(C2CC2)C2CC2)cc2c3c(ncn3C)c(Nc3cc(C)n(C)n3)nc21
# Procedure, shortened: as §1
# [16] = compound: CCn1cc(-c2ccnc3[nH]c(-c4cccc(CN(C)C)c4)cc23)c(-c2ccc(NC(=O)N(C)C)cc2)n1
# Procedure, shortened: as §1
# [17] = compound: CN(C)CC(=O)Nc1ccc2[nH]c(=O)c3ccccc3c2c1
# Procedure, shortened: as §1
# [18] = compound: CN(CCOC1=CC=C(C=C1)C[C@H]2C(=O)NC(=O)S2)C3=CC=CC=N3 (racemic) [rosiglitazone]
# Procedure, shortened: as §1
# [19] = compound: CN1C2=C(C3=C1C(=O)N(N=C3)CC4=CC(=CC=C4)N)SC(=C2)S(=O)C
# Procedure, shortened: as §1
# [20] = compound: CN1CCC(CNc2ccc3ncc(-c4cccc(OC(F)(F)F)c4)n3n2)CC1
# Procedure, shortened: as §1
# Sequence of UniProt Q9Y6R4 (Q9Y6R4 whole entry, looked up): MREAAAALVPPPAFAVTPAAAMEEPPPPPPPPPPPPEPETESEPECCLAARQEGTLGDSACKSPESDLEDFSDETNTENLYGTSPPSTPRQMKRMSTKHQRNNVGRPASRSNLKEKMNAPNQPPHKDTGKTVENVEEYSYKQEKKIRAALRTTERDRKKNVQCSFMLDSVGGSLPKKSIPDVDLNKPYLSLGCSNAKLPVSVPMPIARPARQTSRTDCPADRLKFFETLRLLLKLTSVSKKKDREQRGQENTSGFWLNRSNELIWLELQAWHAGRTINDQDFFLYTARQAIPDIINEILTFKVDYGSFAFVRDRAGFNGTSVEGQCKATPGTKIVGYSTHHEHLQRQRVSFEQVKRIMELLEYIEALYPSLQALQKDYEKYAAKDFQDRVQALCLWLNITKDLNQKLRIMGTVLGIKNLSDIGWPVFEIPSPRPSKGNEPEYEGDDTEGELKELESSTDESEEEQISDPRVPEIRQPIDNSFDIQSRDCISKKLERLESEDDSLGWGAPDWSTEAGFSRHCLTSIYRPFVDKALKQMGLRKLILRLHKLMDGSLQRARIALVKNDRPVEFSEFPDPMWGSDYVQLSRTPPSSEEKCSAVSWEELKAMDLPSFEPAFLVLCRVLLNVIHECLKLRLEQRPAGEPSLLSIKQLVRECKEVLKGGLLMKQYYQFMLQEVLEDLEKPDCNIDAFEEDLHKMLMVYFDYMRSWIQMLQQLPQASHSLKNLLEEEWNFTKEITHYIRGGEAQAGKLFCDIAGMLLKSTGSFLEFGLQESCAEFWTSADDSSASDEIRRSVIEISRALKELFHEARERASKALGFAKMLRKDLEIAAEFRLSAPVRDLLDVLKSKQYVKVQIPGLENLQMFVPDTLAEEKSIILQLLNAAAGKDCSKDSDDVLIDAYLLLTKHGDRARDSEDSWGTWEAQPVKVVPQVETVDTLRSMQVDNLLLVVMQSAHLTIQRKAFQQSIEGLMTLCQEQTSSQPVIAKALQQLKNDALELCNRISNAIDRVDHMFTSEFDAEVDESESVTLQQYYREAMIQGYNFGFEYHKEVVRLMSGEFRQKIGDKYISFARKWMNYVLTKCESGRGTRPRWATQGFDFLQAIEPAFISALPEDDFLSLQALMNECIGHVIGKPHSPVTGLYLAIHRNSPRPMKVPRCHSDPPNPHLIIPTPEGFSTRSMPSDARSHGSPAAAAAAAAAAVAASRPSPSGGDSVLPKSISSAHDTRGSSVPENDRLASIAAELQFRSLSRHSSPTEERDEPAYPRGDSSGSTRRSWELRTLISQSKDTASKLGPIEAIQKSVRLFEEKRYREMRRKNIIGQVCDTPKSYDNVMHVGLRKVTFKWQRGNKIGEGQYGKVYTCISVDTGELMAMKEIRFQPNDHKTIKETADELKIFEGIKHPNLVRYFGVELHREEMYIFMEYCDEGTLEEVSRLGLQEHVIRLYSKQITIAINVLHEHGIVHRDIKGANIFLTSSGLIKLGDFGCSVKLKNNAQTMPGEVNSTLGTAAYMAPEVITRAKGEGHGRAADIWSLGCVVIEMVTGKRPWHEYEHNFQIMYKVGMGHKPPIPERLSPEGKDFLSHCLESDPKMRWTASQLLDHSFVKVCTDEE
# Sequence of UniProt Q9NQ29 (Q9NQ29 whole entry, looked up): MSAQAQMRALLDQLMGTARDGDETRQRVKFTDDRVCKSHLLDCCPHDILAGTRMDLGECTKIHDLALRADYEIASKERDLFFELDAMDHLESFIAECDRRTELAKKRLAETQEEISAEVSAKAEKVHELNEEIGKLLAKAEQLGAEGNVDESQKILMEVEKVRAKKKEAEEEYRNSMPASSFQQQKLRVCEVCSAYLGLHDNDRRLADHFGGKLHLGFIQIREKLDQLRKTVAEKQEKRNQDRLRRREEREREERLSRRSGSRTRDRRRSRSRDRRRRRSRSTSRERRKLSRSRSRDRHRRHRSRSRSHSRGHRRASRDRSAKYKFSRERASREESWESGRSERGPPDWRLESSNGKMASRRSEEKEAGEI
# Sequence of UniProt O94829 (O94829 whole entry, looked up): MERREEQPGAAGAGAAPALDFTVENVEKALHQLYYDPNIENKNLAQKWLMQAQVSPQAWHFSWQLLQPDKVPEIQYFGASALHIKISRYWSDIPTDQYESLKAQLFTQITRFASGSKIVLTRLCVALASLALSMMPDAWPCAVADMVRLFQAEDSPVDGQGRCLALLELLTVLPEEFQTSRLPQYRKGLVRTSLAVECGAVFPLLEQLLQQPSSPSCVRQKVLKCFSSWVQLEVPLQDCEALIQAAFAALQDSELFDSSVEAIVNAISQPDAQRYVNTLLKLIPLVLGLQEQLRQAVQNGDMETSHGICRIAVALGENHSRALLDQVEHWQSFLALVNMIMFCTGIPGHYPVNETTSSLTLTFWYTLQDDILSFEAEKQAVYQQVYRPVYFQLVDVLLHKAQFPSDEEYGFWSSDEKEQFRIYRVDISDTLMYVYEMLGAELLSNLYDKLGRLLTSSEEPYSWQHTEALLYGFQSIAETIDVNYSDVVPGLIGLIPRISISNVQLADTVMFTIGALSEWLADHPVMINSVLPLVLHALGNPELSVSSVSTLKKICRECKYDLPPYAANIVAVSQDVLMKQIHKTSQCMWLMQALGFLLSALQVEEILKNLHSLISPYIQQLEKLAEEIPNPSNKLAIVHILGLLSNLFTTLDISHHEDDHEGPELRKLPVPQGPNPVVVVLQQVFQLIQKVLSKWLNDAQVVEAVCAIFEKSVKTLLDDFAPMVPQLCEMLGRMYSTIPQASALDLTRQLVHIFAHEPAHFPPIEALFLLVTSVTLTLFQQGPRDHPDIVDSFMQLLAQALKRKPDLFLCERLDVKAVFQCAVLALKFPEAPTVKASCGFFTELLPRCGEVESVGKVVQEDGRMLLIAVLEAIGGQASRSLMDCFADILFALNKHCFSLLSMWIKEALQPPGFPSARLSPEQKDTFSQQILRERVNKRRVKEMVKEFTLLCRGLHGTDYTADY
# Sequence of UniProt Q9H0C8 (Q9H0C8 whole entry, looked up): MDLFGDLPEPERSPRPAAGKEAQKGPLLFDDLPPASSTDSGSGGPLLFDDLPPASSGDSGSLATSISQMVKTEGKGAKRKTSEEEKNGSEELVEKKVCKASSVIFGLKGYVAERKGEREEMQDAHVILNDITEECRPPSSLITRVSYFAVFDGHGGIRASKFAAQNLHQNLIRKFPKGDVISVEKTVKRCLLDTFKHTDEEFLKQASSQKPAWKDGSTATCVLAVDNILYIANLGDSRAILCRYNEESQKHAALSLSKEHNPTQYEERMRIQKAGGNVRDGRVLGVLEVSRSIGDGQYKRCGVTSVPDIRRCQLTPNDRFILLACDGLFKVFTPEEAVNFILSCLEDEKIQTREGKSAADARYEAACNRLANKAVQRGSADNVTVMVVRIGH
# Sequence of UniProt Q6UB28 (Q6UB28 whole entry, looked up): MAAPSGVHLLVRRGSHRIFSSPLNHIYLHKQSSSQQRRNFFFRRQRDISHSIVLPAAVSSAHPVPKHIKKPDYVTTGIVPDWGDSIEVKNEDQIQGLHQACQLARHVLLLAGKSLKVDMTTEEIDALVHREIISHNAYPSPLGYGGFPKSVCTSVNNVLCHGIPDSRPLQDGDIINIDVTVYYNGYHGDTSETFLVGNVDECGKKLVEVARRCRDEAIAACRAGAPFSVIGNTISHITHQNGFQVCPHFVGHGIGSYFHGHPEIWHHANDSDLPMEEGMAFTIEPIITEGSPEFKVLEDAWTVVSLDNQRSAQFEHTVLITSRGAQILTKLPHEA
# Sequence of UniProt Q16891 (Q16891 whole entry, looked up): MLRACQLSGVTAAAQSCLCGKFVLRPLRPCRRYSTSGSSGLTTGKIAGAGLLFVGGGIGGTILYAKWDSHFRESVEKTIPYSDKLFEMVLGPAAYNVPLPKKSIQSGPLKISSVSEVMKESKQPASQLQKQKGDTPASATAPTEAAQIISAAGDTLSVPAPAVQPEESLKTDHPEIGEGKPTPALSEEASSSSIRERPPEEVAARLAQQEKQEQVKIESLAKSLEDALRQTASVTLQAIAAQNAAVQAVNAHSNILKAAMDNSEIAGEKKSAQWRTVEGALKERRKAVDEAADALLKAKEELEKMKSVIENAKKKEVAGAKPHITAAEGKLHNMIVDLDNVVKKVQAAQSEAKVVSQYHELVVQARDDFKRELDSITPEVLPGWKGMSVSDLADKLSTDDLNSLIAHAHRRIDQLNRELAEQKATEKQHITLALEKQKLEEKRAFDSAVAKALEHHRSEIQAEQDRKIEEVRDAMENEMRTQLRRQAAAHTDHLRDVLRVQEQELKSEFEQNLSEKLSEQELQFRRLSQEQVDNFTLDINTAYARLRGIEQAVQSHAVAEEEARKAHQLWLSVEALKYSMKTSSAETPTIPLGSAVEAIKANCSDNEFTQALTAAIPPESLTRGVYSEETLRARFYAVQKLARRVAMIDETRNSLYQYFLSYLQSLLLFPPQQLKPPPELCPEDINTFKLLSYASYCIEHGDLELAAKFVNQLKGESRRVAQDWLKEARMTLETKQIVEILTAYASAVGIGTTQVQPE
# Sequence of UniProt Q8IWB1 (Q8IWB1 whole entry, looked up): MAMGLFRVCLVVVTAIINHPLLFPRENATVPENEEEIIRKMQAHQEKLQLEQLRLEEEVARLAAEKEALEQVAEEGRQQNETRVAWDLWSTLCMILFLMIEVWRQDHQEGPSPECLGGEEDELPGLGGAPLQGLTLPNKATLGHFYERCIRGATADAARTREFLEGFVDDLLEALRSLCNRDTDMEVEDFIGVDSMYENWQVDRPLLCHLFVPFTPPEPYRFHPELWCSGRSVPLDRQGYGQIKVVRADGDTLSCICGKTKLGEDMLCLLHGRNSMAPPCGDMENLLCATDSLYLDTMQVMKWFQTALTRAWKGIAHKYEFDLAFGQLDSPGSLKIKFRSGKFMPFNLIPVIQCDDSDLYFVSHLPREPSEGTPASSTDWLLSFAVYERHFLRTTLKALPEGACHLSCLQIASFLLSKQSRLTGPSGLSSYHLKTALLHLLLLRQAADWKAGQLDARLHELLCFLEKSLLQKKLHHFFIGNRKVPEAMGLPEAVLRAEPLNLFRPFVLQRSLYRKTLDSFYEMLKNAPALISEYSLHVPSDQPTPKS
Target,log2 fold change [1],log2 fold change [2],log2 fold change [3],log2 fold change [4],log2 fold change [5],log2 fold change [6],log2 fold change [7],log2 fold change [8],log2 fold change [9],log2 fold change [10],log2 fold change [11],log2 fold change [12],log2 fold change [13],log2 fold change [14],log2 fold change [15],log2 fold change [16],log2 fold change [17],log2 fold change [18],log2 fold change [19],log2 fold change [20]
LARP4 isoform 4 (UniProt Q71RC2),0.066,0.005,-0.041,-0.002,0.251,-0.017,0.018,0.054,0.04,-0.053,-0.016,-0.351,0.117,-0.107,0.005,0.07,0.009,0.018,0.137,-0.252
MAP3K4 isoform 2 (UniProt Q9Y6R4),-0.012,0.026,-0.018,-0.003,0.008,-0.033,-0.001,-0.012,-0.015,0.02,0.141,0.398 (active),-0.013,0.007,0,-0.519 (active),0.013,0.018,-0.018,0.024
ITPRIP (UniProt Q8IWB1),-0.044,0.007,-0.01,0.081,0.005,0.02,0.061,-0.099,0.007,0.023,-0.037,-0.148,-0.012,-0.019,-0.016,0.031,0,0.044,-0.111,-0.017
IPO11 isoform 2 (UniProt Q9UI26),0.028,0.004,0.024,0.047,-0.002,0.052,0.082,-0.031,-0.031,0.014,-0.104,-0.3 (active),-0.004,0.066,-0.01,-0.068,0.028,-0.002,-0.082,-0.016
MAP4 (UniProt E7EVA0),0,0.008,-0.03,-0.061,0.161,-0.046,-0.002,0.024,0.091,0.061,0.079,0.246,0.036,-0.113,-0.004,0.068,-0.021,-0.206,0.131,0.152
LRBA (UniProt P50851),-0.011,0,-0.011,0.001,-0.046,0.01,0.031,-0.025,0.008,0.038,-0.05,-0.221 (active),0.034,0.017,0,-0.074,0.008,0.048,-0.057,-0.139
IRF3 (UniProt Q14653),0.18,-0.081,0.011,0.077,-0.046,0.074,0.098,0.011,0.031,-0.015,-0.05,-0.1,-0.052,-0.035,-0.02,-0.037,0.018,0.024,-0.024,-0.045
IMMT isoform 4 (UniProt Q16891),0.009,0.012,0.032,0.032,-0.027,-0.007,0.002,-0.045,-0.022,0.001,-0.131,-0.099,0.013,0.035,0.015,-0.004,0.002,0.002,-0.047,-0.325 (active)
METAP1D (UniProt Q6UB28),-0.022,0.009,0.047,-0.09,-0.087,-0.032,-0.053,0.056,-0.054,-0.074,0.031,-0.082,0.051,0.074,-0.039,,-0.065,0.013,0.052,
MAGOHB (UniProt Q96A72),-0.002,-0.062,0.008,0.067,-0.026,0.037,0.04,-0.069,0.003,0.007,-0.046,-0.096,0.014,0.007,-0.041,0.003,0.013,0.017,-0.039,0.023
LSR (UniProt Q86X29),-0.051,0.016,-0.05,-0.05,-0.074,-0.028,-0.061,-0.019,-0.046,-0.016,0.109,0.068,-0.02,-0.021,-0.013,0.011,-0.033,0.011,-0.001,0.214 (active)
LUC7L3 (UniProt O95232),-0.046,0.034,-0.036,0.086,-0.008,0.024,0.013,-0.009,0.003,0.022,-0.057,-0.185,0.027,0.005,-0.025,0,-0.031,0.004,-0.009,-0.074
KDM5D isoform 3 (UniProt Q9BY66),-0.132,-0.144,0.036,0.039,-0.08,0.003,0.128,-0.004,0.014,0.108,-0.305,-0.404,0.032,0.163,-0.01,0.034,0.223,0.108,-0.14,-0.059
LUC7L (UniProt Q9NQ29),0.028,0.003,-0.022,-0.021,0.054,-0.007,-0.004,0.027,-0.034,-0.01,0.006,-0.005,0.005,-0.052,0.048,0.01,-0.043,-0.003,0.108,0.052
IPO13 (UniProt O94829),0.068,-0.013,-0.008,-0.027,-0.03,-0.01,0.047,0.009,-0.011,0.044,-0.367 (active),-0.291 (active),-0.081,0.048,0.015,-0.084,-0.013,0.072,0.048,-0.333 (active)
ILKAP (UniProt Q9H0C8),-0.026,-0.117,0.072,0.168,0,0.08,0.082,0.063,0.071,0.07,-0.135,-0.343 (active),0.127,0.077,-0.071,-0.052,0.086,0.023,-0.085,-0.064
